# In the library only some 3.8% were active in any assay of this set; here they are far more common.
# mIDH1 inhibitor = blocks human mutant IDH1 R132H enzyme. Potency, µM (doses to about 76.6 µM), without a hit: top-dose activity change, negative = inhibition, most hits filed as inhibitors. AID 602179. O75874. IDH1-R132H enzyme, NADPH consumption, diaphorase/resazurin fluorescence. 0.093% of 390,000 active; note: % is set by controls: 0 for no effect and ±100 for the full control effect; nearly all actives have a fitted effect of over 65% in size
# Target sequence (O75874 whole entry R132H, stated change not applied): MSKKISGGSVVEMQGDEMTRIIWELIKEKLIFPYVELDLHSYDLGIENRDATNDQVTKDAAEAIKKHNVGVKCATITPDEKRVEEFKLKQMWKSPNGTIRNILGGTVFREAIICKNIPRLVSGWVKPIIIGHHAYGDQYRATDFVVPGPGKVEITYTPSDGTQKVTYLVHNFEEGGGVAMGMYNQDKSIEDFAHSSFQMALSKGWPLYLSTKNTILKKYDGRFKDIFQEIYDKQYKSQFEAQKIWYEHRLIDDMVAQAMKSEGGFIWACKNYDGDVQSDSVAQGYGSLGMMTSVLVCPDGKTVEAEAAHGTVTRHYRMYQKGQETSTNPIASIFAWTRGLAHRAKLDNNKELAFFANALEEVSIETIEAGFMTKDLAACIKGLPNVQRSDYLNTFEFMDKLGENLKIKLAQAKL
#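 IDH1-R132H (0.5 ug/mL dispensed) in pH 7.5 Tris buffer was preincubated 30 min with compound, then given a substrate mix of 0.016 mM NADPH and 2 mM alpha-KG for 80 min at room temperature; remaining NADPH was read by diaphorase/resazurin fluorescence.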
# A549 tox = A549 cytotoxicity, counter-screen for Nrf2 inhibitors; A549 ARE-Fluc cells, CellTiter-Fluor viability, 18-24 h; Potency, µM (series often up to 46 µM), inactives show at the highest dose activity change, negative = cytotoxicity, hits mostly inhibitors; 0.16% of 390,000 active; AID 504648; note: % is set by controls: 0 for no effect and ±100 for the full control effect
#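 A549 ARE-Fluc cells in 5% FBS OPTI-MEM, 5000 cells/well, rested 2 h then exposed to compounds in concentration-response for 18-24 h at 37 °C. Viability by CellTiter-Fluor fluorescence (Ex 405/Em 525) after 30 min; luciferase luminescence (BugLite, 15 min, RT) read afterwards.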
# Nrf2 block = Nrf2 pathway inhibition | A549 ARE-Fluc reporter, luciferase luminescence, 18-24 h | Potency, µM (series often up to 46 µM), without a hit: top-dose activity change, negative = inhibition, hits mostly inhibitors | 2.1% of 360,000 active | AID 504444; note: % is set by controls: 0 for no effect and ±100 for the full control effect; nearly all actives have a fitted effect of over 60% in size
#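 Nrf2 activity is the BugLite luminescence, read 15 min after reagent at room temperature, following CellTiter-Fluor cytotoxicity readout (30 min, 37C). Compound titrations were applied for 18-24 h to 5000 A549 ARE_Fluc cells/well in 5% FBS OPTI-MEM.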
# ELG1 DNA repair = blocks ELG1-dependent DNA repair in HEK293T cells; HEK293T ELG1-luciferase reporter, luminescence, 16 h; DNA damage induced by 5-fluorouridine; Potency, µM (top dose mostly 46.1 µM), inactives show at the highest dose activity change, negative = inhibition, hits mostly inhibitors; 2.3% of 330,000 active; AID 504467; note: % is set by controls: 0 for no effect and ±100 for the full control effect; nearly all actives have a fitted effect of over 55% in size
#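 Cells (2,000 per well) received 5-fluorouridine plus test compound or DMSO and were incubated 16 hr at 37 °C, 5% CO2. Luciferase activity was read by luminescence 30 min after ONE-Glo addition; signal suppression marked inhibition of damage-induced ELG1 function.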
# Nrf2 ARE act = Nrf2 pathway activation | AREc32 ARE-luciferase reporter (MCF7-derived line), luminescence, 24 h | Potency, µM (titrated, usually from 46.1 µM), for inactives: at the highest dose activation, actives largely listed as activators | 0.31% of 410,000 active | AID 624171; note: % of control where 0% means no effect; nearly all actives have a fitted effect of over 65% in size
#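 For detection, Steady-Glo was added and plates sat 30 min at RT; before that, AREc32_Fluc cells grown overnight in OPTI-MEM/5% FBS had been treated with 23 nL compound for 24 hr at 37 deg C.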
# Numbers without * were called inactive; u = inconclusive; x = no result given; [ ] = remark or other dose. Calls come from the whole dose curve; as a rule, active = well fitted curve in the direction sought with a large enough effect; inconclusive = small, poorly fitted or top-dose-only effect, or another doubt; inactive = no such curve, though single readings can be large; an effect the other way counts as inactive or inconclusive. Potency is the fitted concentration of half-maximal effect.
SMILES,mIDH1 inhibitor,A549 tox,Nrf2 block,ELG1 DNA repair,Nrf2 ARE act
O=C(CSc1nnc(-c2cccnc2)o1)Nc1ccccc1Br,3%,3%,18%,u,0%
O=C(Nc1ccc(N2CCN(C(=O)c3ccccc3)CC2)c(Cl)c1)c1ccc(Br)o1,11%,-10%,x,12µM*,-1%
CC(C)NS(=O)(=O)c1ccc(OCC(=O)N2CCCC2)cc1,-15%,3%,-3%,6%,-1%
Cc1[nH]c2ccccc2c1/C=N/NC(=S)NC(C)C,13%,u,15µM*,-4%,5%
O=C(CC1C(=O)N(c2ccc(F)cc2)C(=O)N1Cc1ccc2c(c1)OCO2)Nc1ccc(Cl)cc1 (stereo not given),u,-4%,-9%,x,6%
Cc1cccc(C)c1NC(=O)Cn1nc(C)c2sc3ccccc3c2c1=O,-6%,4%,21µM*,x,0%
COc1ccccc1C(=O)NCc1nc2cccnc2n1Cc1ccc(F)cc1,-3%,5%,x,x,u
COc1cccc(C2=Nn3c(nnc3-c3ccc(OC)c(OC)c3)SC2)c1,x,-1%,-12%,x,x
COc1ccc(CN2CCN(S(=O)(=O)c3ccc(F)cc3)CC2)cc1OC,-2%,-7%[1.84 µM],u,13µM*,0%
COC(=O)c1cncc(C)c1,3%,4%,9%,-5%,0%
O=C(c1noc2c1CCCC2)N1CCC(CO)(Cc2ccccc2Cl)CC1,4%,-9%,-15%,21µM*,4%
COc1ccc(-c2cn3ccccc3n2)cc1OC,5%,3%,u,u,11µM*
CCOC(=O)c1ccc(N2C(=O)c3n[nH]c(-c4ccco4)c3C2c2cccc([N+](=O)[O-])c2)cc1 (stereo not given),-6%,u,u,18µM*,0%
CCN(c1ccccc1)S(=O)(=O)c1ccc(NC(=O)c2nc(S(C)(=O)=O)ncc2Cl)cc1,0%,u,21µM*,u,-3%
Cc1ccccc1Cn1nc(C)c(NC(=O)c2sc3ccccc3c2Cl)c1C,4%,-18%,u,26µM*,0%
CC(C)C(=O)NC(Nc1cccc2cccnc12)C(Cl)(Cl)Cl (stereo not given),17%,3%,-26%,-13%,4%
Clc1ccc(N=c2ssnc2Cl)cc1,u,u,u,16µM*,7%
COc1ccc(-c2nn(-c3ccccc3)cc2C(=O)NCCCn2ccnc2)cc1,9%,2%,-7%,-18%,0%
CN1/C(=C\C(=O)c2cccc(S(=O)(=O)N3CCCCC3)c2)C(C)(C)c2ccccc21,11%,3%,-4%,18µM*,1%
N#Cc1ccc(OC(=O)c2cc(-c3ccc4c(c3)OCCO4)on2)cc1,5%,-12%,18%,x,5%
CN(C)S(=O)(=O)c1cccc(COC(=O)c2ccc(Cl)cc2O)c1,0%,0%,6%,-7%,1%
COc1ccc(CNC(=O)c2csc(Cc3ccc(OC)cc3)n2)cc1,0%,-2%,x,-20%,3%
CC(=O)N1CCc2cc(S(=O)(=O)NC3CCCc4ccccc43)ccc21 (stereo not given),2%,-8%,6.3µM*,u,3%
C/C(CCN1CCc2nc(-c3ccccc3)c(-c3ccccc3)cc2C1)=N\O[C@@H](C)c1cn([C@H](CO)Cc2ccccc2)nn1,x,x,x,21µM*,x
CSc1cccc(NC(=O)CN2C(=O)COc3ccc(Cl)cc32)c1,-14%,1%,16µM*,x,4%
SMILES,mIDH1 inhibitor,A549 tox,Nrf2 block,ELG1 DNA repair,Nrf2 ARE act
Cc1ccc(C)c(S(=O)(=O)NCC(c2ccco2)S(=O)(=O)c2ccc(F)cc2)c1 (stereo not given),-2%,5%,x,x,15%
O=C(CC1Sc2ccccc2NC1=O)Nc1cccc(C(F)(F)F)c1 (stereo not given),-6%,0%,x,x,1%
COc1ccc(Nc2ccc3cc(S(=O)(=O)N4CCCC4)ccc3n2)cc1Cl,-4%,-25%,26µM*,x,4%
O=S(=O)(c1ccccc1)c1nnn2c1nc(NCc1cccs1)c1sccc12,-4%,3%,1%,x,-1%
CC[C@]12c3[nH]c4ccc(Cl)cc4c3CCN1C(=O)[C@@H](CC(=O)NCc1cccc(C(F)(F)F)c1)C[C@@H]2C(=O)N1CCN(C(=O)C2CC2)CC1,-5%,u,u,u,-1%
Cc1nn(-c2ccc(F)cc2)c(Cl)c1/C=N/NC(=O)c1cccc(S(=O)(=O)N2CCCC2)c1,5%,2%,3%,0%,0%
CC(=O)Nc1cccc(OCC(O)Cn2c(C)nc3ccccc32)c1 (stereo not given),-2%,26%,u,u,0%
COc1ccccc1-c1cc(C(=O)Nc2c(C)nn(Cc3ccc(Cl)cc3)c2C)no1,-28%,u,18µM*,x,0%
CCOC(=O)C(CC)Sc1nc2c(c(=O)[nH]c(=O)n2C)n1CCc1ccccc1 (stereo not given),1%,-4%,0%,8.2µM*,3%
OC[C@@H]1CN(CCN2CCOCC2)C[C@H](n2cnc3c(Nc4ccccc4)ncnc32)O1,x,x,x,x,-1%
O=C(N/N=C/c1cccnc1)c1ccccc1Cl,3%,-4%,-14%,u,3%
Cc1cc(=O)oc2cc(NC(=O)C(C)Oc3ccc(F)cc3)ccc12 (stereo not given),7%,-3%,-1%,-4%,0%
O=[N+]([O-])c1cc(C(F)(F)F)ccc1N1CCN(S(=O)(=O)c2ccc3c(c2)CCCC3)CC1,6%,-19%,15µM*,-5%,0%
O=C1CN(c2nc(-c3cccnc3)nc3sc4c(c23)CCCC4)CCN1,-4%,-1%,12µM*,u,3%
CCn1c(-c2cc(-c3cc(OC)ccc3OC)nc3ccccc23)n[nH]c1=S,0%,-6%,-15%,6.5µM*,0%
CCOc1nc(-c2ccccc2)ccc1-c1noc(-c2cccs2)n1,9%,u,u,12%,u
C[C@H](NC(=O)N1CCC(Cc2ccccc2)CC1)C(=O)O,-4%,2%,0%,0%,0%
COc1ccc(-c2cccc(C(=O)Nc3ccccc3C)c2)cc1,2%,3%,-16%,11%,0%
Cc1c(C(=O)NCc2cccc(Cl)c2)sc2ncnc(N(C)C3CCCCC3)c12,6%,-15%,x,x,-2%
CC(C)(C)OC(=O)NCCc1nnc(SCc2ccccc2Cl)o1,3%,x,26µM*,u,2%
Cc1ccc(-c2cc(-c3ccccc3)nc(Cl)n2)cc1,-1%,12%,-20%,u,9%
CSc1ccc(CN2CCN(Cc3ccc([N+](=O)[O-])cc3)CC2)cc1,9%,-11%,8.2µM*,u,4%
CCc1ccc(-c2cc(C(=O)Nn3cnnc3)c3ccccc3n2)cc1,8%,2%,9.2µM*,u,-2%
O=C(CCc1nc2ccccc2c(=O)[nH]1)Nc1nc(-c2cccs2)cs1,4%,-1%,2%,0%,10µM*
O=C(CCc1ccccc1)NNC(=O)c1ccc(Cl)cc1,4%,2%,-25%,8%,0%

# From PubChem
